Compound activity from PubChem BioAssay.
Sampled rows, rich in hits. Any-hit rate of the full collection: about 3%.
HIF-2a block: inhibitors of HIF-2a | 786-0 RCC cells HIF-2a reporter, luciferase luminescence, overnight | inhibition, % at 18.8 µM | 360,000 tested, 0.72% active;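 active = inhibition of the luminescence signal of 40% or more relative to plate controls, in a single-dose primary screen at 18.75 µM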
KKLEB cytotox: reduces viability of KKLEB cystic fibrosis airway cells | KKLEB CF airway cells viability, ATPlite luminescence, overnight; active compounds read low; cells stimulated with P. aeruginosa culture filtrate | activity change (cytotoxicity), % at 5 µM | 360,000 tested, 0.36% active | AID 602141;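 active = corrected activity change at or below -50% at 5 µM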
MITF TRPM1 inh: reduces MITF-dependent TRPM1 promoter luciferase signal; SK-MEL-5 TRPM1 promoter luciferase, 24 h; inhibition, % at 12.5 µM; 330,000 tested, 0.83% active;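 active = mean inhibition across replicates of 60% or more, whatever share of single replicates reaches that level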
Peg3 prom inh-1: inhibitors of Peg3 promoter | inhibition, % at 20 µM | 360,000 tested, 1.7% active | HeLa PEG-Prom luciferase reporter, luminescence, overnight;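 active = inhibition of at least 50% at 20 µM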
CF NFkB block: inhibitors of cystic fibrosis induced NF-kB | KKLEB NF-kB-GFP reporter, PAF-induced, GFP fluorescence overnight | inhibition, % at 5 µM | 360,000 tested, 0.86% active;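 active = at least 50% inhibition at 5 µM, scaled per plate between neutral and stimulator controls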;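 also: PAF is a Pseudomonas aeruginosa culture filtrate used as stimulus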
EBV LMP1 NFkB: inhibitors of Epstein-Barr LMP1-induced NF-kappaB reporter; LMP1-induced NF-kappaB luciferase reporter cells, luminescence; inhibition, % at 12.5 µM; 350,000 tested, 0.69% active; AID 504558; in the data active = inhibition above about 41%
Peg3 prom inh-2: confirmation of Peg3 promoter inhibitors; shares compounds with Peg3 prom inh-1; HeLa PEG-Prom luciferase reporter, luminescence, overnight; inhibition, % at 20 µM; 1,300 tested, 84% active; AID 602417;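 active = at 20 µM dose, 40% or more inhibition averaged across four replicates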
Numbers stand for hits; - = inactive; . = not tested or not shown.

SMILES	HIF-2a block	KKLEB cytotox	MITF TRPM1 inh	Peg3 prom inh-1	CF NFkB block	EBV LMP1 NFkB	Peg3 prom inh-2
CCn1c(SCC(=O)Nc2nc3ccc(OC)cc3s2)nc2c1c(=O)n(C)c(=O)n2C	-	-	-	61.5	-	-	-
CC(C)(C)OC(=O)[C@H](Cc1ccccc1)NC(=O)c1[nH]cnc1C(=O)Nc1ccc(Cl)cc1	-	-	-	85	-	-	-
CN[C@H]1C[C@H]2c3[nH]c4ccc(-c5cccc(C)c5)cc4c3CCN2C[C@H]1[C@H](C)O	-	-	.	90	-	-	98
Cc1cc(/C=c2/sc3nc4ccccc4n3c2=O)c(C)n1-c1ccccn1	75	-54	86	75	-	56	88
Cc1c(OCC(=O)NC2CC(C)(C)NC(C)(C)C2)ccc2c1oc(=O)c1ccccc12	-	-	76	100	-	-	85
CCN(CC)S(=O)(=O)c1ccc(N2CCOCC2)c(NC(=O)c2cc3ccccc3o2)c1	-	-	.	-	-	-	.
COc1ccc(C)cc1Nc1n[n+](-c2ccccc2)c(-c2ccc(N(C)C)cc2)s1	-	-	-	62	-	-	50
Cc1cccc(Nc2cc(=O)n(C)c(=O)n2C)c1	-	-	.	-	-	-	.
COc1ccc(C(=O)N/C(N)=N/c2nc3ccccc3o2)cc1	-	-	-	-	-	-	.
O=C(O)c1ccc(-c2cccc(-c3nn4c(=O)cc(N5CCNCC5)nc4s3)c2)cc1	-	-	.	-	-	.	.
N#CC1=C(N)C(C#N)(C#N)[C@H](c2cccnc2)[C@H]2CN(C(=O)OCc3ccccc3)CC=C12	-	-	-	-	-	-	.
COc1ccccc1OC(C)C(=O)Nc1nc(-c2ccc(S(=O)(=O)N3CCOCC3)cc2)cs1 (configuration not stated)	-	-	-	-	-	-	.
O=S(=O)(CC(CN1CCCCC1)N1CCCCC1)c1ccccc1 (configuration not stated)	-	-	-	67.3	-	-	88.1
Oc1cccc2ccc(/C=C/c3cccs3)nc12	-	-	-	-	-	-	.
CC1(C(=O)Nc2cccc(C#N)c2)CCN1C(=O)c1ccccc1CCc1ccccc1 (configuration not stated)	-	-	.	-	-	.	.
COc1ccc(C(=O)/C(=C/O)N=Nc2ccc(F)cc2)cc1	-	-	-	-	-	-	.
Cc1cn([C@H]2C[C@H](O)[C@@H](CNCc3cnc(N4CCOCC4)s3)O2)c(=O)[nH]c1=O	-	-	.	-	-	-	.
COC(=O)C1=C(C)N(Cc2ccccc2)C(=NCCc2c[nH]c3ccccc23)N[C@H]1c1cccc(C(F)(F)F)c1	-	-	-	99	-	-	98
CCN(CC)CCCCNc1ncc2cc(-c3cc(OC)cc(OC)c3)c(NC(=O)NC(C)(C)C)nc2n1	-	-	73	74	-	-	77
CC(=O)c1cccc(-c2ccnc3c2CC(C(=O)Nc2cccc(NS(C)(=O)=O)c2)O3)c1 (configuration not stated)	-	-	.	58.6	-	.	56.6
COc1ccc(Nc2cc(C)nc3ccc(C)cc23)cc1	-	-	.	-	-	-	.
CCN(CC)c1ccc2nc3ccc(N)cc3[n+](-c3ccccc3)c2c1	-	-	93	89	-	53	72
CCc1cccc2c(C(=O)CN3C(=O)NC4(CCc5ccccc54)C3=O)c[nH]c12 (configuration not stated)	-	-	-	-	-	-	.
CC1(C)CC(NC(=O)c2sc3cc(Cl)ccc3c2Cl)CC(C)(C)N1	-	-	-	91	-	-	100
CCCCOCCCNC(=O)C[C@@H]1C[C@@]2(C(=O)OC)CC(C)(C)CC=C2N(Cc2ccc3c(c2)OCO3)C1=O	-	.	.	.	.	.	.
SMILES	HIF-2a block	KKLEB cytotox	MITF TRPM1 inh	Peg3 prom inh-1	CF NFkB block	EBV LMP1 NFkB	Peg3 prom inh-2
O=C(Nc1nc2c(Cl)cccc2s1)c1ccc([N+](=O)[O-])o1	-	-	-	-	-	-	.
Cc1c(CCOC(=O)C23CC4CC(CC(C4)C2)C3)sc[n+]1Cc1ccccc1	-	-	-	-	-	-	.
CCOC(=O)c1cc2c(=O)n3ccccc3nc2n(CCOC)c1=NC(=O)c1c(-c2c(F)cccc2Cl)noc1C	-	-	-	53	-	-	-
CCOc1ccc2nc(NC(=O)c3ccccn3)sc2c1	-	-	80.1	103.5	-	57.4	90.5
COCCCN1C(=O)C(CC(=O)NC2CCCC2)CC(C(=O)N2CCOCC2)=C1C (configuration not stated)	-	-	.	-	-	-	.
CC(=O)c1cccc(NC(=O)C2Cc3c(-c4cccc(C(N)=O)c4)ccnc3O2)c1 (configuration not stated)	-	-	.	-	-	.	.
Cc1cc(C)nc(NC(=O)c2c(F)c(F)c(F)c(C(=O)Nc3cc(C)cc(C)n3)c2F)c1	-	-	.	90.5	-	.	72.3
CC(C)(C)OC(=O)NCCCCCNC(=O)c1ncn2c1c(=O)[nH]c1ccccc12	-	-	.	-	-	-	.
Brc1ccc(N=Nc2ccc3ccccc3n2)cc1	62.0	-97.5	-	72.6	-	63.1	67.9
CC(C)CC(NS(=O)(=O)OCC(Cl)(Cl)Cl)c1ccccc1 (configuration not stated)	-	-	-	56.5	-	-	44.8
O=C(NCCCN1CCN(c2ccc(F)cc2)CC1)C1CCCN(c2ncnc3c2nc2n3CCCCC2)C1 (configuration not stated)	-	-	-	-	-	-	.
COC(=O)C[C@H]1C[C@H]2c3cc(NC(=O)NC4CCCC4)ccc3O[C@H]2[C@@H](CO)O1	-	-	.	-	-	-	.
COc1ccccc1Nc1nc(-c2ccccc2)nc2ccccc12	-	-	-	-	-	-	.
COc1ccc(NC(=O)c2cc3c(CO)cnc(C)c3oc2=Nc2cccc(C)c2)c(OC)c1	-	-	-	89.5	-	-	-
O=[N+]([O-])c1cc(-c2csc(NCCc3nc4cc(C(F)(F)F)ccc4n3CCCO)n2)ccc1Cl	-	-	-	54	-	-	-
O=C(N/N=C/c1sc(N2CCOCC2)nc1-c1ccccc1)c1cccc(S(=O)(=O)N2CCOCC2)c1	-	-	65.2	68.3	-	-	68.1
Cc1ccc(F)cc1-c1cc2nc(NCCCN(C)C)n(C)c(=O)c2s1	-	-	.	70.0	-	.	48.3
CC(=O)Nc1ccc(C(=S)NCC2(N(C)C)CCCCC2)cc1	-	-	-	-	-	-	.
Cc1ccc(-c2nnc(N3CCN(c4ccccn4)CC3)c3ccccc23)cc1	-	-	-	77	-	-	84
CCOC(=O)[C@@H]1[C@H]2COc3ccc(Br)cc3[C@@H]2N2C(=O)N(c3ccc(C)cc3)C(=O)[C@]12C	-	-	-	-	-	-	.
O=C(Nc1ccc(N2CCN(Cc3ccccc3F)CC2)cc1)c1ccccc1[N+](=O)[O-]	-	-	-	-	-	-	.
COc1cc(OC)cc(-c2c(Sc3ccccc3)c3cc(-c4ccc(SC)cc4)ccc3n2C)c1	-	.	.	.	.	.	.
Cc1ccc(NC(=S)NC(=O)c2ccc(F)cc2)cc1S(=O)(=O)Nc1ccccc1Cl	-	-	-	55	-	-	58
COc1cc2c(oc(=O)c3cc(C)cc(OC)c32)c2c(C3OC(C)C(O)C(C)(O)C3O)ccc(O)c12 (configuration not stated)	58	-	65	100	-	78	99
